PubChem BioAssay
Active and inactive are the calls of the source. Unless noted, the rule behind the calls is not given here.

Assays:
[1] = compound effects on lung adenocarcinoma cell viability – A549, calcein-AM fluorescence, 48 h, basal, profiling panel (AID 1162); details: higher = more signal; note: test concentration not given here
[2] = compound effects on differentiated 3T3-L1 adipocyte viability – cell-based, 3T3-L1 adipocytes, calcein-AM fluorescence, 48 h, basal, profiling panel (AID 1163); details: 3T3-L1 adipocytes viability, higher = more signal; note: test concentration not given here
[3] = compound effects on hepatocellular carcinoma cell viability – HepG2, calcein-AM fluorescence, 48 h, basal, profiling panel (AID 1164); details: higher = more signal; note: test concentration not given here
[4] = compound effects on multiple myeloma cell viability – MM1S, calcein-AM fluorescence, 48 h, basal, profiling panel (AID 1165); details: higher = more signal;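 note: viability of MM1S multiple myeloma cells under basal unstimulated conditions; test concentration not given here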
[5] = calcein-AM signal in unstimulated myeloma cells – cell-based, calcein-AM fluorescence, 48 h, PK04 Diversity Set, profiling panel (AID 1166); details: RPMI8226 myeloma viability, higher = more signal;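 note: cells grown under basal conditions without added stimulus; test concentration not given here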
[6] = JC-1 mitochondrial signal, unstimulated HepG2 cells – cell-based, JC-1 fluorescence, 24 h, 100 nL compound, profiling panel (AID 1167); details: HepG2 mitochondrial potential, higher = more signal; note: test concentration not given here
[7] = JC-1 mitochondrial signal, unstimulated adipocytes – cell-based, JC-1 fluorescence, 3T3-L1 adipocytes, 24 h, 100 nL compound, profiling panel (AID 1168); details: JC-1 mitochondrial fluorescence, higher = more signal, called active from +8 up or from −8 down; note: test concentration not given here
[8] = JC-1 mitochondrial signal, unstimulated myeloma cells – cell-based, JC-1 fluorescence, RPMI8226, 24 h, 100 nL compound, profiling panel (AID 1169); details: JC-1 mitochondrial potential fluorescence, higher = more signal; note: test concentration not given here
[9] = JC-1 mitochondrial signal, unstimulated MM1S myeloma – cell-based, JC-1 fluorescence, 24 h, 100 nL compound, profiling panel (AID 1170); details: MM1S mitochondrial potential, higher = more signal; note: test concentration not given here
[10] = resazurin metabolic signal in A549 cells – cell-based, resazurin fluorescence, 24 h, PK04 Diversity Set, profiling panel (AID 1171); details: A549 viability, higher = more signal, called active from +8 up or from −8 down; note: test concentration not given here
[11] = resazurin metabolic signal in HepG2 cells – cell-based, resazurin fluorescence, 24 h, PK04 Diversity Set, profiling panel (AID 1172); details: HepG2 viability, higher = more signal; note: test concentration not given here
[12] = budding yeast growth changes without added modifier – OD600, strain BY4716, 24 h, basal condition, primary screen (AID 1173); details: S. cerevisiae BY4716 growth, OD600, 24 h; higher = more signal, called active from +8 up or from −8 down
[13] = viability profiling in MM1S myeloma cells – cell-based, resazurin fluorescence, basal, 24 h, PK04 Diversity Set, profiling panel (AID 1174); details: higher = more signal, called active from +8 up or from −8 down; note: test concentration not given here
[14] = molecular target: Dihydroorotate dehydrogenase (quinone), mitochondrial (Plasmodium falciparum (isolate 3D7)) (UniProt Q08210); test: inhibition of P. falciparum DHODH – biochemical, C-terminal His tag, absorbance 600 nm, primary screen (AID 1175); details: PfDHODH enzyme, DCIP absorbance 600 nm; higher = more signal, called active from +8 up or from −8 down;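 note: recombinant parasite enzyme with a five histidine tag at its C terminus; test concentration not given here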
[15] = inhibition of PAO1 biofilm formation – strain PAO1, LB-PBS medium, absorbance 600 nm, primary screen (AID 1176); note: test concentration not given here; details: P. aeruginosa PAO1 growth/biofilm, A600, 12 h; higher = more signal
[16] = growth modulation of vineyard yeast isolate – strain RM11-1a, OD600, basal, 24 h, primary screen (AID 1177);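 note: cultures grown under basal conditions with no added stressor; test concentration not given here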; details: S. cerevisiae RM11-1a growth, OD600, 24 h; higher = more signal, called active from +8 up or from −8 down
[17] = growth of efflux-deficient E. coli DRC39 – strain DRC39, OD650, 24 h, E. coli filamentation inducers, primary screen (AID 1178);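 note: growth measured as culture turbidity by optical density at 650 nm; test concentration not given here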; details: E. coli DRC39 acrAB, higher = more signal, called active from +8 up or from −8 down
[18] = growth of efflux-deficient E. coli DRC39 – strain DRC39, OD650, 48 h, E. coli filamentation inducers, primary screen (AID 1179);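 note: screen aims at cell division blockers that make cells filament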; details: E. coli DRC39 delta-acrAB growth, higher = more signal, called active from +8 up or from −8 down
[19] = viability profiling in RPMI8226 myeloma cells – cell-based, resazurin fluorescence, basal, 24 h, PK04 Diversity Set, profiling panel (AID 1180); details: higher = more signal;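 note: RPMI8826 multiple myeloma cell line at 5000 cells per well; test concentration not given here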
[20] = molecular target: E3 ubiquitin-protein ligase XIAP (Homo sapiens) (UniProt P98170); test: small molecules binding XIAP protein – biophysical, small-molecule microarray, fluorescence 635 nm, primary screen (AID 1181); details: higher = more signal;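 note: score merges 667 nm emission and signal to noise over triplicate slides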
E3 ubiquitin-protein ligase XIAP (Homo sapiens), sequence (P98170 whole entry, looked up): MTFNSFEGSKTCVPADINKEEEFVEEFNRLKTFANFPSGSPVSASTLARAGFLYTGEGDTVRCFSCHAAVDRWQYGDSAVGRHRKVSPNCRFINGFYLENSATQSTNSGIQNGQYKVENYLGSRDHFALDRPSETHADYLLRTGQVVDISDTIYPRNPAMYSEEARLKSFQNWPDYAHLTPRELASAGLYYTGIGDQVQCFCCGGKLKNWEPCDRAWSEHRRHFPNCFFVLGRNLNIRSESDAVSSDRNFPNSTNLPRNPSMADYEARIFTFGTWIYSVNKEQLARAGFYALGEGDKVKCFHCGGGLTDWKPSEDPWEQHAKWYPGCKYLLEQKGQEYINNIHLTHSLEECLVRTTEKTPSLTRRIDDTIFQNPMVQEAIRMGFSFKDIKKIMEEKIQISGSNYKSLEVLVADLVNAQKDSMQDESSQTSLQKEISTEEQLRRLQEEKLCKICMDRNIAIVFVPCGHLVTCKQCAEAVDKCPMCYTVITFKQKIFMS

Dihydroorotate dehydrogenase (quinone), mitochondrial (Plasmodium falciparum (isolate 3D7)), sequence (Q08210 whole entry, looked up): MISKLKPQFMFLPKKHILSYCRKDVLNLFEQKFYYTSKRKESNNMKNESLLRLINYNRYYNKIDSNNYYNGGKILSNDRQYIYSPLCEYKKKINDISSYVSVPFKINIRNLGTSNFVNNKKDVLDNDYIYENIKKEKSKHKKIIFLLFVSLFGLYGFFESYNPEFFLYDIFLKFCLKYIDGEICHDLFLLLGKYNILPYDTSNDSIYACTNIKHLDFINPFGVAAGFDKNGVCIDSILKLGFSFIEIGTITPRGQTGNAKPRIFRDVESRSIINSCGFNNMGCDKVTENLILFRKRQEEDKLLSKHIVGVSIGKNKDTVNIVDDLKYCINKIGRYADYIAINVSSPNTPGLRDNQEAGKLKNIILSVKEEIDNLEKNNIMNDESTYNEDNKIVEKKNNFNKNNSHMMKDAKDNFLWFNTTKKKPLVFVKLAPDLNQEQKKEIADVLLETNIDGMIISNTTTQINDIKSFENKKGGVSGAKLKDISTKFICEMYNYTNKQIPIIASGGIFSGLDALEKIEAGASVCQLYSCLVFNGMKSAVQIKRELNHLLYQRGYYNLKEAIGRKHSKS

SMILES | z-score [1] | z-score [2] | z-score [3] | z-score [4] | z-score [5] | z-score [6] | z-score [7] | z-score [8] | z-score [9] | z-score [10] | z-score [11] | z-score [12] | z-score [13] | composite z-score [14] | z-score [15] | z-score [16] | z-score [17] | z-score [18] | z-score [19] | composite z-score [20]
O=C1C2C=CC(C(O)C3CCCCC3)N(Nc3ccccc3F)C2C(=O)N1c1ccccc1 (stereo not given) | -0.112 | 0.1 | -0.528 | 0.345 | -0.925 | -0.804 | -0.865 (inactive) | -0.224 | -0.433 | -0.852 (inactive) | -1.87 | -0.701 (inactive) | -0.631 (inactive) | -0.572 (inactive) | 0.931 (inactive) | -0.375 (inactive) | 0.221 (inactive) | -0.1 (inactive) | -0.14 | -0.235
COC(=O)c1c2oc(c1C(=O)OC)C(=O)N[C@H](Cc1ccccc1)Cn1cc(nn1)C1(CCCCC1)NC(=O)N[C@H](CO)CC2 | 0.78 | 0.705 | 0.286 | 0.977 | 0.943 | 0.381 | 0.621 (inactive) | -0.662 | -1.2 | -0.547 (inactive) | 0.483 | -2.6 (inactive) | 0.247 (inactive) | -0.174 (inactive) | 0.772 (inactive) | 0.0801 (inactive) | -0.051 (inactive) | 0.565 (inactive) | 0.245 | -0.113
CN1C(=O)C2C(C1=O)C1C=C(CCCO)C2C(C2CC2)N1C (stereo not given) | -0.0397 | -0.333 | 0.019 | 0.828 | 0.929 | 1.18 | 0.693 (inactive) | -0.786 | -0.641 | -1.61 (inactive) | -1.15 | 0.275 (inactive) | -0.228 (inactive) | -2.87 (inactive) | -0.214 (inactive) | -0.593 (inactive) | 0.796 (inactive) | 1.44 (inactive) | -0.965 | 0.333
CC(C)(C)OC(=O)CC[C@@]1(C(=O)N2CCOCC2)N=C(c2ccc(OCCCO)cc2)O[C@@H]1c1ccccc1CN=[N+]=[N-] | -0.688 | 1.35 | -0.261 | -0.169 | -1.58 | 0.259 | -0.506 (inactive) | -0.546 | -0.567 | 0.792 (inactive) | -0.538 | -0.295 (inactive) | -0.383 (inactive) | -0.405 (inactive) | 0.342 (inactive) | -0.423 (inactive) | -0.294 (inactive) | -0.0909 (inactive) | -0.365 | 0.0345
O=C(NC1CC1)[C@@H]1c2ccccc2C(=O)N(C2CCCCC2)[C@H]1c1ccc(CO)cc1 | 1.35 | -0.27 | 1.12 | -0.856 | -0.591 | 1.38 | -0.724 (inactive) | 0.512 | -0.256 | 0.0989 (inactive) | -0.358 | 0.678 (inactive) | -1.27 (inactive) | -0.245 (inactive) | 0.292 (inactive) | -0.456 (inactive) | -0.185 (inactive) | 0.138 (inactive) | -0.166 | -0.323
CC(C)C[C@H]1NC(=O)CNC(=O)[C@@]23C(=O)N[C@@H](Cc4ccccc4)C2[C@H](C)[C@@]2(C)O[C@H]2C3/C=C/C/C=C\CNC1=O (stereo not given in full) | -0.518 | 0.535 | -0.899 | -0.101 | -0.0815 | -0.561 | 0.451 (inactive) | -0.469 | -0.112 | 0.478 (inactive) | -0.657 | -0.572 (inactive) | 0.105 (inactive) | -0.341 (inactive) | 1.11 (inactive) | 0.0636 (inactive) | -0.288 (inactive) | -0.141 (inactive) | 0.293 | -0.122
C=CCN1C(=O)[C@@]2(O[C@@H](CCO)[C@H]([Si](C)(C)c3ccc(OC)cc3)[C@H]2C)c2cc(N3CCCCC3=O)ccc21 | -0.816 | 0.146 | -4.51 | -2.69 | -4.05 | -1.44 | -0.0545 (inactive) | -1.01 | -1.75 | -2.04 (inactive) | -2.74 | 0.208 (inactive) | -4.57 (inactive) | -1.11 (inactive) | 0.568 (inactive) | 2.45 (inactive) | 1.16 (inactive) | 0.777 (inactive) | -5.44 | 0.271
C[C@H]1C2[C@H](Cc3ccccc3)NC(=O)[C@]23C(=O)N[C@@H](Cc2ccccc2)C(=O)N2CCC[C@H]2C(=O)NC/C=C/CC/C=C/C3[C@@H]2O[C@]12C (stereo not given in full) | -0.168 | 1.18 | -0.512 | -0.132 | -0.876 | 1.11 | 0.308 (inactive) | 0.0536 | 0.793 | -0.0612 (inactive) | -0.661 | 0.321 (inactive) | -0.299 (inactive) | -0.0587 (inactive) | 0.355 (inactive) | -0.0615 (inactive) | 0.159 (inactive) | -0.882 (inactive) | -0.39 | -0.0663
COc1ccc([Si](C)(C)[C@H]2[C@H](CC(=O)N(CCO)Cc3ccccc3)O[C@@]3(C(=O)N(Cc4cccc(N5CCCCC5=O)c4)c4ccccc43)[C@@H]2C)cc1 | -0.166 | 1.19 | -1.16 | -0.391 | -4.18 | 0.553 | 1.65 (inactive) | -0.981 | -1.61 | -1.91 (inactive) | -0.415 | -0.0548 (inactive) | -2.35 (inactive) | -1.02 (inactive) | 1.77 (inactive) | 1.45 (inactive) | 0.72 (inactive) | 0.832 (inactive) | -3.16 | -0.0559
